Results reported in the supplement of paper PMC11417369.
± gives the standard deviation of the averaged measurements. Over roughly 25,000 sequences, “ln(normalized median fluorescence intensity)” has its median near 10; the highest 2% begin near 12. The full list was thinned out, with the highest values kept by preference.

System: PfAP2-G AP2 domain (GST-tagged)
Experiment: gcPBM binding intensity (ln(normalized median fluorescence intensity)); higher = stronger DNA binding
Procedure, shortened: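 After 1 h on an Agilent 4 × 180k array of primer-extended double-stranded 36-bp intergenic genomic probes and negative controls, bound GST-tagged P. falciparum DNA-binding domains were detected with Alexa488 anti-GST antibody and scanned at 488 nm. The domains had been expressed in E. coli, and binding took place in 1× PBS with 1% milk, 0.2 mg/ml BSA, 0.5% salmon testes DNA and 0.03% Triton X-100. Binding intensity is the highest Masliner-normalised natural-log median intensity across replicate spots of either probe orientation.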

In order of falling “gcPBM binding intensity (ln)” value:
1. ATTATAAGAAGGGGGGGTACATAAATATAAATGTAT [XGTACX_site5624]  11.9 ± 0.95
2. AATAATATATGGTGTACACAAAAGTATAAATAATTT [CACACA_site5338]  11.9 ± 1
3. ACTACTCCATTAAGTAGTACACAAAAAAAAAAAATA [XGTACX_site7031]  11.8 ± 1.1
4. AATAATAACTGTAGGTGTACGTAAAAAAAAAATTAT [XGTACX_site3133]  11.7 ± 0.96
5. TTTGTCATTTTATTATGTACTCAGCATATAGGGGGG [XGTACX_site505]  11.7 ± 0.66
6. ATATATATATATATATGTACGTACTCAGTTATGCCT [XGTACX_site453]  11.7 ± 1.2
7. TTTATTTTTCATTGGGGTACACAAGTTTATTTTATT [XGTACX_site4263]  11.7 ± 0.96
8. TTTATTTTTCATTGGGGTACACAAGTTTATTTTTGA [XGTACX_site4262]  11.7 ± 0.86
9. ATATAATTACATTGATGTACACGAAATGATTAACAT [XGTACX_site5183]  11.7 ± 1.1
10. GTAATAATTTTTTGTAGTACACAAAAATTCATATTT [XGTACX_site2699]  11.7 ± 1.1
11. AATTTTCATTTTAGAAGTACACACAAAAAATAAAAT [XGTACX_site4426]  11.7 ± 1.1
12. TATATATCCATGTGTACACACAAAAAAAAATAAAGT [CACACA_site7107]  11.7 ± 0.93
13. TATATATTCATGTGTACACACAAAAAAAAATAAAGT [CACACA_site2207]  11.7 ± 0.9
14. CCAAAAAATATATGTAGTACTACATTATTAAATATG [XGTACX_site5128]  11.6 ± 0.83
15. AAAAATATTAAAAGGCGTACAATACCTGTATGCAAC [XGTACX_site6069]  11.6 ± 1
16. GTATATATGTATGTATGTACGTATATAGTTATGTAT [XGTACX_site6769]  11.6 ± 0.93
17. ATTTGTGTATATTAGAGTACATAAAATTAGAGGAAC [XGTACX_site1654]  11.6 ± 0.92
18. TTTCATTTTAGAAGTACACACAAAAAATAAAATAAT [CACACA_site2141]  11.6 ± 0.92
19. TAAGTCATATAAATGTGTACATAAAAAAAAAAAATG [XGTACX_site1645]  11.6 ± 1
20. AATATATATTCATGTGTACACACAAAAAAAAATAAA [CACACA_site8690]  11.6 ± 0.84
21. AAATATATATTCATGTGTACACACAAAAAAAAATAA [XGTACX_site4552]  11.6 ± 0.84
22. AAGGCATACAATACCTGTACGCAACCTTAAAAAGAA [XGTACX_site6070]  11.5 ± 0.91
23. TTAAAATTAAAAATAGGTACACATATGAACAAGGAC [XGTACX_site1180]  11.5 ± 0.78
24. GTTTATTTTTTCATTTGTACACATAAATAAATATAT [XGTACX_site7752]  11.5 ± 0.75
25. CATATTAATATTATGGGTACATATAAATTTACATTC [XGTACX_site687]  11.4 ± 0.83
26. TATTATATATATAACTGTACGTTTATAATATAAAAA [XGTACX_site3778]  11.4 ± 1.1
27. TATATATATATATTATGTACTCATTTATTATCTTTT [XGTACX_site8051]  11.4 ± 1.1
28. ATATATATATATATATGTACTCATATTTTATTATTT [XGTACX_site898]  11.4 ± 0.94
29. ATATATATATATATATGTACACATATATGTGTTTGT [XGTACX_site62]  11.4 ± 0.88
30. TATCATATATGAAGGTGTACGATTTATTATATAAAT [XGTACX_site7010]  11.4 ± 0.95
31. TTACATATTTTTTAACGTACATAAATATATATGTAT [XGTACX_site8406]  11.4 ± 0.79
32. TCATTTATTTTTCTTTGTACACAAAAGTTTTTATGT [XGTACX_site690]  11.4 ± 0.9
33. ATATCTTCACTTATATGTACTTACATTTTTTTTTTT [XGTACX_site8696]  11.4 ± 0.81
34. AAATATAATTAATGATGTACACTTATAGATATTGAT [XGTACX_site8435]  11.4 ± 0.68
35. TAAATTTTTTTTTTTTGTACACAAAAATATAATATT [XGTACX_site8151]  11.4 ± 0.98
36. GTTAAAATAATATGGTGTACAAATATATAAGTTCAT [XGTACX_site3262]  11.4 ± 0.79
37. CTTTATATATTTTATTGTACTTAAAAAAAAAAAAAA [XGTACX_site2134]  11.4 ± 1.1
38. AATATAGATATAAAAAGTACATTATATATATATATA [XGTACX_site6899]  11.3 ± 0.78
39. TATAAGAATAAAAAGGGTACATAAAATAATAATATA [XGTACX_site2355]  11.3 ± 0.73
40. TATATATATATTATATGTACGTATGTATGTATATAT [XGTACX_site6451]  11.3 ± 0.8
41. TTATTTTTTTATTCATGTACACAAGAACATTTCATT [XGTACX_site5744]  11.3 ± 0.67
42. TTTTTTTTTTTTATTTGTACACATTTTCATATTTTT [XGTACX_site4406]  11.3 ± 0.98
43. ATATATATTTTTATAACACACAATGATGTACATTAC [CACACA_site1076]  11.3 ± 0.84
44. AAAATAATAATAAAAAGTACATGTGTATATAATAAA [XGTACX_site754]  11.3 ± 0.82
45. ATATATTTAATTTATGGTACACATAATTTTTTTAGA [XGTACX_site848]  11.2 ± 0.79
46. AAAAAAAAAAAGAAGGGTACATATTATATATAATAT [XGTACX_site6204]  11.2 ± 0.76
47. AATTTCATTTTTAGAAGTACATTTATATTAAAAATC [XGTACX_site2888]  11.2 ± 0.95
48. AAAATAATAAAAAACTGTACGAATTAAAAATTAACA [XGTACX_site8454]  11.1 ± 0.8
49. ATATAATATTACACAAGTACAAAAATTAATACTAAA [XGTACX_site482]  11.1 ± 0.61
50. AGTTTATATTATTAAAGTACATATATATATTCTTAA [XGTACX_site3164]  11.1 ± 0.76
51. ATATAATTTAATTTCTGTACATAAGAGAAAAAACAA [XGTACX_site4865]  11.1 ± 0.64
52. AGGAGGTCAGTTCACAGTACCCAGAAACTCTACGAG [XGTACX_site2006]  11.1 ± 0.73
53. TACAAATTTATATAAAGTACAAAAAATAATAAAAAT [XGTACX_site7355]  11.1 ± 0.57
54. ATAAAAATAAATAAATGTACATATATATATATATAT [XGTACX_site1277]  11.1 ± 0.58
55. ATTTTTTAAAATATTTGTACATATATAATGCATATA [XGTACX_site7026]  11 ± 0.64
56. AAAAAAAAAAAAAAAAAAAAAAAAAAAAATAAAAAA [CACACA_negctrl_site59]  11 ± 0.47
57. AAAACATATTTTAAAAGTACTTGAAAAAAAATTTTC [XGTACX_site3940]  11 ± 0.56
58. ATTTCTAGTTTAAGATGTACTTTAATAAAAATTATT [XGTACX_site4820]  11 ± 0.77
59. TTTCTTGGGAGACATGCATGTACCAGAACAAAATAA [TGCATGCA_site272]  10.9 ± 0.64
60. CAGAAATATTAATGCTGTACGGAATACATATATTTT [XGTACX_site539]  10.9 ± 0.6
61. AGGTCATACATAAAATGTACATATATATAAATATAT [XGTACX_site7147]  10.9 ± 0.54
62. AATAATTTCCAAAAATGTACATATATTTACATATAT [XGTACX_site1790]  10.9 ± 0.52
63. TATATATGTATGTATTGTACAATTAAAAATATGTAT [XGTACX_site3990]  10.8 ± 0.43
64. TTTTGGATGAACAGTACATGCAAAAACAAACTTGTA [TGCATGCA_site16]  10.8 ± 0.37
65. TGAAAAGAAAACACATGTACAAATATATAAATATAA [XGTACX_site6098]  10.8 ± 0.35
66. TATTCATAATTTTAATGTACAAAATGGTTTGTAATA [XGTACX_site8493]  10.6 ± 0.33
67. TAAAAAAACATATATTGTACGGAGATAATAATTTTT [XGTACX_site2946]  10.6 ± 0.31
68. ACATACATACATACATACATACATACATACATACAT [XGTACX_negctrl_site315]  10.6 ± 0.57
69. TTCTTTTTCCAATTTGCACACCACAAAATTATATAT [CACACA_site2909]  10.5 ± 0.28
70. TCCTCGCGTAATACTTTTCAAATAAAAAAAATAAAA [TGCATGCA_negctrl_site403]  10.5 ± 0.48
71. CTCATCCTTACATACACACACATATATATATATATA [CACACA_site103]  10.3 ± 0.41
72. TAGAAGCATTGACACACACACATACATACACATACA [CACACA_site6802]  10.2 ± 0.26
73. ATAGAATACATATATGAACACACAGAGTTTTAAAAA [CACACA_site8879]  10.15 ± 0.042
74. TCTATTTTCTTATGAATGCACTAATTTATAAAACGT  10.1 ± 0.13
75. ATATATATTATATGCACACTAATAAGACTATTTAAA [CACACA_site3554]  10.1 ± 0.23
76. ATATTTAAAGAATAAGTGCAAAATGTAATTAATTTT [GTGCAC_site9901]  10.065 ± 0.007
77. ATAAATAAAATAAAAGCACACAAAATGTAAATAATT [CACACA_site8895]  10.04 ± 0.057
78. GCTTAATACAGAATAACACACAAAATAAATAAATAA [CACACA_site4041]  10 ± 0.12
79. TTATATTTAGTATATGCACACTTTATGTTTGTTATT [CACACA_site5163]  9.955 ± 0.035
80. TGGTCTTTTAAACAAAAATATAAATTTTTAAATATG [CACACA_negctrl_site392]  9.94 ± 0.23
81. GCTTCTTAATATCATACACACATAGATATATTTATA [CACACA_site5676]  9.925 ± 0.078
82. TAAAAGGATGCATATACACACATATAGATTTATATA [CACACA_site7336]  9.915 ± 0.035
83. ATAACCACATAAAATATAATTATATATATATATATA [CACACA_negctrl_site603]  9.87 ± 0.26
84. AAAAAAAAAAAACATACACACATACATACATATATA [CACACA_site8222]  9.86 ± 0.099
85. ATTAAAGTTATAAATTCACACATGTAAATGTATTTA [CACACA_site5279]  9.85 ± 0.11
86. AATAAAAAAAATAGCATACACACATATATACATATA [CACACA_site659]  9.75 ± 0.028
87. AGAGTATATATATATGCATGCATATCTCATATTTAT [TGCATGCA_site509]  9.71 ± 0.13
88. AAGAAATATATATATATATATATATATATATATGTA [TGCATGCA_negctrl_site442]  9.67 ± 0.16
89. TAGTAGTTATCATTAACATGCAATAATATTATTTAA [TGCATGCA_site178]  9.635 ± 0.035
